# According to publication PMC4552634, “A New Set of Chemical Starting Points with Plasmodium falciparum Transmission-Blocking Potential for Antimalarial Drug Discovery” (PLoS ONE, 2015):
# The campaign covered roughly 13,000 compounds. About 3,200 (25%) showed an effect of 50% or more. The list shows a part of the results.
# System: P. falciparum stage V gametocytes
# Design: BacTiter-Glo ATP luminescence viability of purified stage V gametocytes in 384-well plates, per cent inhibition versus DMSO
# Conditions: 48 h, 5 µM; inhibitor
row,SMILES,% Inhibition [%]
1,Cc1oc(-c2ccc(Cl)cc2)cc1C(=O)NCCC1CCN(CCCCCNC(=O)/C=C/c2ccc(Cl)c(Cl)c2)CC1 [TCMDC-140009],105.7
2,CCCn1c(SCC(=O)Nc2cc(C(F)(F)F)ccc2Cl)n[nH]c1=O [TCMDC-123566],-8.395
3,COc1ccc2nccc([C@@H](O)CN3CCC(NC(=O)c4ccc(Cl)c([N+](=O)[O-])c4)CC3)c2c1 [TCMDC-141037],-23.07
4,O=C(NC1CCC(CN2CCC(c3c[nH]c4ccccc34)CC2)CC1)c1cnn(-c2ccccc2)c1-c1ccccc1Cl (stereo not drawn) [TCMDC-140375],25.23
5,COc1ccc2nccc(N3CCC(SCCNCc4ccc5c(n4)NC(=O)CO5)C3)c2n1 (stereo not drawn) [TCMDC-134206],10.7
6,O=C(Nc1ccc(OC2CCN(Cc3ccc(F)cc3)C2)c(Cl)c1)c1ccoc1 (stereo not drawn) [TCMDC-133755],23.17
7,Cc1cc(N2CCOCC2)nc2ccc(NC(=O)c3cccc([N+](=O)[O-])c3)cc12 [TCMDC-123601],0.6281
8,Cc1[nH]c(C)c(-c2ccc(C(=O)c3ccc(Cl)cc3)cc2)c(=O)c1Cl [TCMDC-137413],70.39
9,COc1cccc(NC(=O)c2cc(C(=O)Nc3cccc(OC)c3)cc([N+](=O)[O-])c2)c1 [TCMDC-125177],2.834
10,OCC(c1ccccc1)n1c(COc2ccc(Cl)cc2)nc2c(OCCCN3CCCCC3)cccc21 (stereo not drawn) [TCMDC-138596],103.2
11,CC1(C)N=C(N)N=C(N)N1OCOc1ccc(Cl)cc1 [TCMDC-131734],26.86
12,O=C(NCCc1ccc(Cl)c(Cl)c1)[C@@H]1CCCN1C(=O)c1ccc(O)c(-c2cccc(C(F)(F)F)c2)c1 [TCMDC-140822],3.039
13,COc1c(C2CCN(CCCCNC(=O)c3cc(-c4ccc(Cl)cc4)oc3C)CC2)ccc2c1CCCC2 [TCMDC-134696],7.674
14,CCc1cccc(C)c1-n1nc(-c2cc(C(C)(C)C)oc2C)cc1N [TCMDC-134028],9.67
15,COc1cc(N(Cc2ccccc2C)S(=O)(=O)Cc2ccccc2[N+](=O)[O-])c(OC)cc1Cl [TCMDC-141749],44.47
16,O=C(/C=C/c1ccc(Cl)c(Cl)c1)N1CCC(CN2CCC(c3c[nH]c4cnccc34)CC2)CC1 [TCMDC-140135],46.53
17,Cc1ccc2nc(C)cc(NN=Cc3ccccc3F)c2c1 [TCMDC-142065],60.82
18,COc1ccc2nccc([C@@H](O)CN3CCC(NC(=O)c4ccc(C5(C(F)(F)F)N=N5)cc4)CC3)c2c1 [TCMDC-141324],-7.709
19,Cc1ccc(NC(=O)c2ccc(CN3CCCN(CC4CCCCC4)CC3)cc2)cc1 [TCMDC-136397],-64.33
20,COc1cccc(CC(=O)N2CCC(n3c(C)nc4ccc(F)cc43)CC2)c1 [TCMDC-124792],80.7

row,SMILES,% Inhibition [%]
1,Cc1cccc2[nH]c(-c3ccc(-c4ccc(NC(=O)Nc5cccc(C#N)c5)cc4)cc3)nc12 [TCMDC-133196],-20.21
2,CCn1c2ccccc2c2cc(Cc3cnc(N)nc3N)ccc21 [TCMDC-131929],0.5194
3,Cc1cc(O)cc2c(C3CCN(CC4CCN(C(=O)/C=C/c5ccc(Cl)c(Cl)c5)CC4)CC3)c[nH]c12 [TCMDC-140065],-70.17
4,CC(=O)Nc1ccc([N+](=O)[O-])c2c(Br)cccc12 [TCMDC-125386],-53.09
5,O=C(NC1CCN(CCCc2ccccc2)CC1)c1ccc(-c2cccc(C(F)(F)F)c2)s1 [TCMDC-134323],-38.84
6,Cc1noc(C)c1-c1ccc2c(Nc3ccccc3C(C)(C)C)c(C(=O)NCc3ccc4c(c3)OCO4)cnc2c1.Cl [TCMDC-136353],56.26
7,COc1cc2nc(N3CCC(CNC(=O)c4ccc(-c5ccc(C(=O)N(C)C)cc5OCCO)cc4)CC3)nc(N)c2cc1OC [TCMDC-138766],-18.75
8,COc1ccc(CNCc2ccccc2)cc1-c1ccc(S(=O)(=O)NCCN2CCCC2)c(C)c1 [TCMDC-132272],107.1
9,Cc1cccc2nc(-c3ccc(-c4ccc(CNCCNC(=O)c5ccnn5C)cc4)cc3)[nH]c12.O=C(O)C(F)(F)F [TCMDC-133017],85.49
10,COc1ccc(Nc2cc(C)nc(Nc3ccc(NC(C)=O)cc3)n2)cc1 [TCMDC-124979],-41.12
11,COc1ccc(NC(=O)/C=C/c2cc(Br)ccc2F)cc1OCCN(C(C)C)C(C)C [TCMDC-140668],-43.25
12,COc1cc2c(cc1OC)C(C(=O)Nc1ccc(C(F)(F)F)cc1)C(c1cccs1)N(C)C2=O (stereo not drawn) [TCMDC-123797],62.6
13,CC(C)Oc1ccccc1-c1csc(C(=O)NCC2CCN(Cc3ccc(C(C)(C)C)cc3)C2)c1 (stereo not drawn) [TCMDC-134512],5.537
14,CC(NC(=O)c1ccc(O)c(-c2ccc(Cl)c(Cl)c2)c1)C(=O)NCCN1CCCCC1 (stereo not drawn) [TCMDC-140857],27.12
15,FC(F)(F)c1ccc2nccc(NN=Cc3cccnc3)c2c1 [TCMDC-142021],-27.85
16,Cc1cc(N)nc2ccc(CNCCc3ccccc3Br)cc12 [TCMDC-138092],32.49
17,O=C(Nc1cccc(-c2cccc(-c3nc4ccc(F)cc4[nH]3)c2)c1)Nc1ccc2c(c1)OCO2 [TCMDC-133165],6.84
18,COC(=O)c1cccc(CNCc2cccc(-c3ccc(-c4nc5ccccc5[nH]4)cc3)c2)c1.O=C(O)C(F)(F)F [TCMDC-132959],-6.074
19,COc1ccc2nccc(N3CCC(O)(CCNCc4ccc5c(n4)NC(=O)CO5)CC3)c2n1 [TCMDC-134564],-10.39
